Compound activity (PubChem BioAssay)
This is one part of a sample in which hits are shown more often than they occur.
DT40 TDP1 no CPT: qHTS for Inhibitors of human tyrosyl-DNA phosphodiesterase 1 (TDP1): qHTS in cells in absence of CPT. Potency, µM (series often up to 46.2 µM), for the others: top-dose activity change, negative = growth inhibition, actives largely listed as inhibitors. actives 15% (n = 420,000). DT40 Tdp1-/- hTDP1 cells, no CPT, ATP luminescence, 48 h. AID 686978, 2013; note: potency is the fitted concentration of half-maximal effect; nearly all actives have a fitted effect of over 55% in size
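Camptothecin absent (DMSO only). Human TDP1-complemented DT40 knockout cells, 400 cells/well, 37 °C for minimum 48 hr; ATP measured via CellTiter-Glo, 30 min dark incubation, luminescence.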
HT1080NT lethal: kills 2HG-producing HT-1080-NT fibrosarcoma cells; HT-1080-NT fibrosarcoma viability, CellTiter-Glo ATP luminescence, 48 h; Potency, µM (titrated, usually from 46.1 µM), inactives show at the top dose activity, negative = less viability, most hits filed as cytotoxic; actives 1.6% (n = 360,000); AID 686970;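 note: NT is the 2HG producing partner of a matched IDH1 knockdown line; potency is the fitted concentration of half-maximal effect; 0% = DMSO-treated cells and -100% = media-only wells without cells; nearly all actives have a fitted effect of over 55% in size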
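Fibrosarcoma NT cells, 750 per well in 5% FBS RPMI, were exposed to compound for 48 hours. Viability: CellTiter-Glo luminescence.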
IL1B secr inh: blocks inflammasome-driven IL-1 beta release | THP-1 LPS/ATP IL-1B secretion, AlphaLISA, 16 h; active compounds read low | activity change, % at 57.5 µM | actives 4.7% (n = 360,000); in the data active = activity change below about -50%; inconclusive = mostly about -30% to -49%
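THP-1 cells pretreated 1 hr with compounds (up to 57.5 uM final), then stimulated with LPS (250 ng/mL final) plus ATP (1.25 mM final); secreted IL-1B measured by AlphaLISA after 16 hr, decreased signal indicating inhibition.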
12-LOX inh: inhibitors of human 12S-lipoxygenase ALOX12 | purified 12hLO, xylenol orange hydroperoxide absorbance | Potency, µM (titrated, usually from 108 µM), for the others: at the top dose activity change, negative = inhibition, most hits filed as inhibitors | actives 1.1% (n = 580,000) | AID 1671190; note: potency is the fitted concentration of half-maximal effect
Target sequence (P18054 whole entry, looked up): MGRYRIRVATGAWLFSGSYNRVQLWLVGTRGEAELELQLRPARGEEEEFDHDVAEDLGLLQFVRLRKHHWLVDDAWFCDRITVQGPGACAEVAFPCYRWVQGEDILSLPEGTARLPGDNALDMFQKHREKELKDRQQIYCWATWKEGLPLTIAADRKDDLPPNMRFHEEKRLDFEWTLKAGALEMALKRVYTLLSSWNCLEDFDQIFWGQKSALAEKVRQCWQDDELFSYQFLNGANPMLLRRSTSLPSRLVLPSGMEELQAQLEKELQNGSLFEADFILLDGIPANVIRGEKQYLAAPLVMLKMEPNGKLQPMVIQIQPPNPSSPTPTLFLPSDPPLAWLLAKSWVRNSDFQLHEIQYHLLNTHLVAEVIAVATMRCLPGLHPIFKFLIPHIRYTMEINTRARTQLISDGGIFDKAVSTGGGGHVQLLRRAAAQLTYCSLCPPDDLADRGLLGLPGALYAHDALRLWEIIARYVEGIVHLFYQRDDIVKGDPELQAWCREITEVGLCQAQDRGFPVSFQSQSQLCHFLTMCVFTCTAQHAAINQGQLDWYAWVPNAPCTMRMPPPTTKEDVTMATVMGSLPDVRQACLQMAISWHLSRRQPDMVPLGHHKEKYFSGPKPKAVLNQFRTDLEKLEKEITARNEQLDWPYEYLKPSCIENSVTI
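Purified human 12hLO at 150 nM in 25 mM Hepes, 0.01% Triton X-100, pH 7.0, preincubated 15 min at room temperature with compound. Reaction started with 40 uM arachidonic acid, 30 min at room temperature. Hydroperoxide measured by Fe-xylenol orange, 573/405 nm absorbance ratio.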
HT1080 IDH1KD tx: kills HT-1080 cells with IDH1 knockdown; Potency, µM (highest dose often 46.1 µM), for the others: at the top dose activity, negative = toxicity, most hits filed as cytotoxic; HT-1080 IDH1 knockdown viability, ATP luminescence, 48 h; actives 2% (n = 360,000); AID 686971;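 note: potency is the fitted concentration of half-maximal effect; 0% = DMSO wells and -100% = cell-free medium wells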
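Viability of IDH1-knockdown HT-1080 fibrosarcoma cells was assessed by CellTiter-Glo after 48 h at 37 °C with titrated compound; concentration-effect curves were classified by fit quality and response size.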
DT40 TDP1 CPT: growth inhibition of DT40 Tdp1-/-;hTDP1 cells with camptothecin (screen for TDP1 inhibitors) | chicken DT40 Tdp1-/-;hTDP1 cells + 20 nM CPT, ATP luminescence, 48 h | actives 12% (n = 420,000) | Potency, µM (highest dose often 46.2 µM), inactives show top-dose activity change, negative = growth inhibition, actives largely listed as inhibitors | AID 686979; note: potency is the fitted concentration of half-maximal effect; nearly all actives have a fitted effect of over 55% in size
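Chicken DT40 Tdp1-/- cells stably complemented with human TDP1 were seeded at 400 cells/well in medium containing 20 nM camptothecin, exposed to pin-transferred compounds, and grown at 37 °C for at least 48 hr. Viability was read as ATP luminescence.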
Starred values were filed as active, the others as inactive; ? = inconclusive; / = no result shown; [ ] = remark or other dose. Unless noted, calls come from the whole dose curve; as a rule, active = well fitted curve in the direction sought with a large enough effect; inconclusive = small, poorly fitted or top-dose-only effect, or another doubt; inactive = no such curve, though single readings can be large; an effect the other way counts as inactive or inconclusive. Unless noted, % is set by controls: 0 for no effect and ±100 for the full control effect.

SMILES	DT40 TDP1 no CPT	HT1080NT lethal	IL1B secr inh	12-LOX inh	HT1080 IDH1KD tx	DT40 TDP1 CPT
O=C(c1cnc2ccccc2n1)N1CCN(c2ccc(C(F)(F)F)cn2)CC1	-20%	4%	45	-4%	0%	-19%
O=C(Nc1ccc(S(=O)(=O)NCc2ccco2)cc1)c1ccc2ccccc2n1	21µM*	-4%	-11	?	0%	?
O=C1NC[C@@H](Cc2cccc3ccccc23)N(CCCCC2CCCCC2)C1=O	-24%	13%	10	0%	7%	-22%
Cc1c(C=O)c2ccccc2n1C	/	/	/	-29%	/	/
COc1ccc(/C=N/NC(=O)c2ccco2)cc1Cn1nc(C)cc1C	-21%	3%	19	-15%	9%	-2%
Brc1ccc(-c2ccc(/C=N/Nc3nc(N4CCOCC4)nc(N4CCOCC4)n3)o2)cc1	10µM*	6%	?	-7%	-2%	?
CC(=O)c1c(C)nc2ccccn12	8%	15%	-5	-4%[57.4 µM]	2%	-13%
NC(=S)N/N=C/c1ccccc1	-23%	6%	15	?	-1%	-2%
CCN(CC)c1ccc(S(=O)(=O)N2CCOCC2)cc1NC(=O)Nc1ccccc1	21µM*	12%	13	?	-6%	?
O=C(NCc1cccc(Cl)c1)c1ccc(-c2ccc(F)c(F)c2)c2ccoc12	?	-14%	0	8%	-20%	?
Cc1cc(C(=O)Nc2ccc(S(=O)(=O)N3CCCCCC3)cc2)no1	/	/	/	-14%	/	/
Cc1ccc([C@H]2N[C@]3(CCCN(Cc4ccc(F)cc4)C3=O)[C@H]3C(=O)N(Cc4ccccc4)C(=O)[C@@H]23)cc1	?	-2%	-24	14µM*	-2%	?
O=C(Nc1ccc(F)cc1)N1CCN(c2ncccn2)CC1	?	15%	-6	5%	0%	1%
CCn1c(-c2cc(Br)ccc2O)n[nH]c1=S	-21%	0%	-23	45µM*	-23%	-9%
COc1ccc(C(C(=O)NC2CCCC2)N(C(=O)c2ccoc2C)c2ccccc2)cc1 (stereo not given)	?	-18%	-3	-10%	-1%	?
OC(c1cc(-c2ccc(C(F)(F)F)cc2)nc(C(F)(F)F)c1)C1CCCCN1 (stereo not given)	6.5µM*	?	-104*	?	?	1.6µM*
CCOC(=O)c1ccc(NC(=O)Nc2ccc3snnc3c2)cc1	2.9µM*	/	/	-15%	/	?
CN1C2C=C3C(C#N)=C(N)C(C#N)(C#N)C(c4ccc(Br)cc4)C3C1CC2 (stereo not given)	21µM*	-12%	-101*	?	-6%	?
O=C(c1cc(-c2ccc(Br)cc2)n[nH]1)N1CCN(S(=O)(=O)c2ccc(Br)cc2)CC1	16µM*	/	/	-13%	/	15µM*
O=S(=O)(c1cccc(F)c1)N1CCN(c2ncnc3scc(-c4ccc(F)cc4)c23)CC1	12µM*	4%	-11	3%	-6%	15µM*
CCc1ccccc1NC(=O)Nc1ccc2snnc2c1	21µM*	/	/	-25%	/	18µM*
CCOC(=O)N1CCC(NC(=O)c2cnn(-c3ccc(C)cc3)c2-n2cccc2)CC1	26µM*	/	/	-15%	/	?
CCCCN1CC[C@H]2C=CC[C@@H](C(=O)Nc3ccccc3)[C@H]2C1=O	-5%	17%	30	-3%	-2%	?
C/C(Cn1nnc([N+](=O)[O-])n1)=N\NC(=O)c1ccccc1O	18µM*	?	-4	-2%	?	15µM*
CCN(CC)CCN1CCn2c3c(c4cc(C)ccc42)CCCC31 (stereo not given)	23µM*	?	?	-16%	-20%	?
Cc1[nH]c2ccccc2c1/C=N/NC(=O)c1cc(-c2ccccc2)n[nH]1	18µM*	15µM*	?	6%	15µM*	?
CCOC(=O)CN=C1CC(C)(C)CC2=C1Sc1ncnc(N(C)C)c1N2	23µM*	6%	28	?	?	13µM*
CCN(CC(=O)NCc1ccc(Cl)cc1)C(=O)CSCC(=O)Nc1ccc(C)cc1	-19%	-14%	-93*	-6%	-9%	-15%
